This is a sample that favours compounds with a hit; in the whole collection about 12% have one here.
G9a inh-1 – qHTS Assay for Inhibitors of Histone Lysine Methyltransferase G9a | Histone-lysine N-methyltransferase EHMT2 (Homo sapiens), Q96KQ7 | G9a H3K9 monomethylation, AlphaScreen, 2 h | Potency, µM (titrated, usually from 102 µM), actives largely listed as inhibitors | 350,000 compounds, 8.8% hits | AID 504332, 2011; note: nearly all actives have a fitted effect of over 75% in size
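Readings reflect AlphaScreen signal from monomethyl-H3K9 antibody detection. HMT at 20 nM; substrate b-H3K9 500 nM; cofactor SAM 20 uM; 2 h RT reaction; compounds tested as titrations in qHTS with 15 min preincubation.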
PI5P4K alpha inh – qHTS for Inhibitors of phosphatidylinositol 5-phosphate 4-kinase (PI5P4K); Phosphatidylinositol 5-phosphate 4-kinase type-2 alpha (Homo sapiens), P48426; PI5P4Kalpha enzyme, ADP-Glo luminescence, 60 min; stronger effect = lower value; max response, %; 330,000 compounds, 1.2% hits; active = max response of -50% or lower; inconclusive = between -30% and -50%; inactive = -30% or higher; note: value at the top dose of about 77 µM
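Enzyme plus substrate dispensed, test compounds pinned in, then ATP (5 microM final) added. After 60 min at RT, ADP-Glo reagent 1 for 45 min and reagent 2 for 30 min preceded luminescence imaging.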
PLK1 PBD block – qHTS for Inhibitors of PLK1-PDB (polo-like kinase 1 - polo-box domain): Primary Screen | Plk1 PBD binding of FITC phosphopeptide, fluorescence polarization | 360,000 compounds, 2.8% hits | Potency, µM, most hits filed as inhibitors | Serine/threonine-protein kinase PLK1 (Homo sapiens), P53350; note: series mostly up to about 57 µM; nearly all actives have a fitted effect of over 65% in size
BAZ2B inh – qHTS Assay for Inhibitors of BAZ2B; AlphaScreen BAZ2B-H3K14Ac peptide displacement; AID 504333, 2011; Potency, µM (titrated, usually from 114 µM), most hits filed as inhibitors; 360,000 compounds, 4.4% hits; note: nearly all actives have a fitted effect of over 60% in size
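BAZ2B (50 nM) with biotin-H3(5-23)K14Ac peptide (50 nM) in PBS pH 7.4, 0.01% Tween-20, preformed 30 min, then compound 30 min at room temperature; top concentration 110uM. AlphaScreen streptavidin donor/nickel chelate acceptor beads (10 ug/mL final), 20 min dark, signal read.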
HP1b binding inh – HTS for Inhibitors of HP1-beta Chromodomain Interactions with Methylated Histone Tails | AlphaScreen HP1-beta / biotin-H3K9me3 peptide binding | AID 540317, 2011 | 390,000 compounds, 0.56% hits | Chromobox protein homolog 1 (Homo sapiens), P83916 | Potency, µM (highest dose often 114 µM), hits mostly inhibitors; note: nearly all actives have a fitted effect of over 70% in size
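HP1-beta protein (50 nM final) preincubated 30 min at room temperature with biotinylated H3(1-18)K9me3 peptide (50 nM) in PBS pH 7.4, 0.01% Tween-20, then compound added for 30 min. AlphaScreen streptavidin donor/nickel chelate acceptor beads (10 ug/mL final), 30 min dark, luminescence read.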
JMJD2A Tudor – qHTS Assay for Inhibitors of JMJD2A-Tudor Domain. Lysine-specific demethylase 4A (Homo sapiens), O75164. AlphaScreen JMJD2A-Tudor / H3K4me3 peptide binding. Potency, µM (titrated, usually from 114 µM), actives largely listed as inhibitors. 390,000 compounds, 4.4% hits; note: nearly all actives have a fitted effect of over 50% in size
JMJD2E inh – Confirmation qHTS Assay for Inhibitors of Human Jumonji Domain Containing 2E (JMJD2E). Recombinant JMJD2E, FDH-coupled NADH fluorescence (FDH is formaldehyde dehydrogenase). Potency, µM (top dose mostly 56.8 µM), actives largely listed as inhibitors. 140 compounds, 93% hits. shares compounds with JMJD2A Tudor
FDH counter – Counterscreen for JMJD2E Inhibitors: qHTS Assay for Inhibitors of Formaldehyde Dehydrogenase (FDH) | 140 compounds, 10% hits | Potency, µM (highest dose often 56.7 µM), hits mostly inhibitors | FDH enzyme assay, NADH fluorescence kinetic | shares compounds with JMJD2A Tudor
G9a inh-2 – qHTS Assay for Inhibitors of Histone Lysine Methyltransferase G9a: Hit Confirmation. shares compounds with JMJD2A Tudor. G9a H3K9 monomethylation, AlphaScreen, 2 h. Potency, µM, hits mostly inhibitors. 370 compounds, 89% hits. AID 588344, 2011; note: nearly all actives have a fitted effect of over 65% in size
RGS4 confirm – qHTS for Inhibitors of Regulator of G Protein Signaling(RGS) 4: Hit Validation; AID 602388, 2012; Potency, µM, most hits filed as inhibitors; shares compounds with JMJD2A Tudor; 25 compounds, 80% hits; RGS4 GAP activity, Transcreener GDP fluorescence polarization
Numbers stand for hits; i = inactive; ? = inconclusive; nt = no result shown; [ ] = dose if it differs, or a comment. Unless noted, calls come from the whole dose curve; as a rule, active = well fitted curve in the direction sought with a large enough effect; inconclusive = small, poorly fitted or top-dose-only effect, or another doubt; inactive = no such curve, though single readings can be large; an effect the other way counts as inactive or inconclusive.

SMILES	G9a inh-1	PI5P4K alpha inh	PLK1 PBD block	BAZ2B inh	HP1b binding inh	JMJD2A Tudor	G9a inh-2	others
CCc1ccc2c(c1)C(c1ccncc1)=NNC(c1ccccc1)=N2	i	i	i	?	i	i	nt
CN(C)c1ccc(NC(=O)Nc2cccc3ccccc23)cc1	2.8µM	i	?	?	i	i[11.4 µM]	1.1
O=S(=O)(c1ccccc1)N1CCC2(CCN(Cc3ccncc3)CC2)CC1	i[12.7 µM]	nt	nt	nt	nt	nt	nt
CCN(CC)c1ccc(NC(=O)COC(=O)C2CCN(c3ccc(C(F)(F)F)cn3)CC2)cc1	1.6µM	i	i	?	?	16µM	2.8
CC(=O)c1c(C)[nH]c(C(=O)Nc2ccc(Cl)c(S(=O)(=O)N(C)C)c2)c1C	i	i	i	?	i	i	nt
Cc1ccnc(NC(c2cccnc2)c2ccc3cccnc3c2O)c1 (stereo not drawn)	6.3µM	i	?	7.1µM	?	22µM	nt	JMJD2E inh=32µM;FDH counter=?
Cc1c(C)n(Cc2ccccc2)c2ccc(C(=O)OCCN(C)C)cc12	?	i	i	22.4µM	?	56.2µM	32.4
Oc1ccc(NCc2ccc(OCc3ccccc3)cc2)cc1	7.9µM	i	i	40µM	?	56µM	1.3
CN(C)C(=O)COc1ccc(Br)cc1	i	i	i	i	i	i	nt
Cc1ccc(NC(=O)Cn2c(=O)n(Cc3nc(C)no3)c(=O)c3cc4c(cc32)OCO4)c(C)c1	i	nt	nt	i	i	i	nt
COc1cc(F)c(S(=O)(=O)N2CCN(S(=O)(=O)c3cccs3)CC2)c(F)c1	nt	nt	nt	nt	nt	i	nt
COc1cccc(C(=O)Nc2ccc(N(C)C)cc2)c1OC	?	i	i	50µM	?	56µM	7.1
COc1ccc(N2CCN(Cc3nc(-c4ccc(Cl)cc4Cl)no3)CC2)cc1	2.24µM	nt	i	35.5µM	?	25.1µM	4.48
CN(Cc1cccc([N+](=O)[O-])c1)Cc1cccc2ccccc12	nt	i	i	i	i	i	nt
CCOC(=O)c1c(C)[nH]c(CCC(=O)NCCCN2CCN(c3ccccc3F)CC2)c1C	i	nt	nt	i	i	?	nt
S=C(NCCN1CCOCC1)N/N=C/c1cccs1	i[2.33 µM]	i	i	i	i	i	nt
Cc1cccc(-c2nn3c(=O)cc(CN4CCN(C(=O)c5ccccc5Br)CC4)nc3s2)c1	i	nt	nt	i	i	i	nt
COn1c(SC(C)C)nc2ccccc2c1=O	i[12.7 µM]	nt	i	i	i	i	nt
CCn1c(CSc2nc3ccccc3s2)nnc1SCC(=O)c1ccc(O)c(O)c1	0.794µM	nt	i	35.5µM	i	44.7µM	1.42
CCOC(=O)N1CCC(NC(=O)c2cccs2)CC1	i	i	i	i	i	i	nt
CCN(Cc1ccncc1)Cc1c(O)ccc2cc(Br)ccc12	2µM	?	11µM	nt	?	45µM	2.8	RGS4 confirm=17
